Reference: the supplement of paper PMC9262897, “Low-cost anti-mycobacterial drug discovery using engineered E. coli” (Nature Communications, 2022)
Counter-ions that a name gives are not always drawn. ± gives the standard deviation of the averaged measurements.

What was measured:
Test in all cases: growth (OD600 after 10 h); higher = more growth (less inhibition)
[1] = test system: E. coli TESEC Alr+ wild-type control; details: compound 0.1 mM; raw OD600 reference: median of DMSO wells 0.241, cell-free background 0.041
Description: (§1)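 TESEC Mtb Alr E. coli, or the Alr+ wild-type control, in 384-well plates with Prestwick library compounds at 0.1 mM and 1% DMSO, across arabinose induction levels of 1E3 to 1E7 nM. Growth is read as OD600 after 10 h at 37 °C in triplicate biological replicates.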

E. coli TESEC Mtb Alr [2] = details: compound 0.1 mM
Description: as §1

E. coli TESEC Mtb Asd = details: compound 0.1 mM
Description: (§2)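 TESEC E. coli strains in which the native enzyme is deleted and replaced by arabinose-inducible Mtb Asd, DapB, CysH or TrpD, each grown in its selective medium. Strains were screened against the Prestwick library at 0.1 mM and 1% DMSO in 384-well format at low and high arabinose induction. Growth is read as OD600 after 10 h in triplicate.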

E. coli TESEC Mtb DapB = details: compound 0.1 mM
Description: as §2

[3] = test system: E. coli TESEC Alr+ wild-type control; details: compound 0.1 mM; raw OD600 reference: median of DMSO wells 0.49, cell-free background 0.052
Description: (§3)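 TESEC Mtb Alr E. coli (ΔaraC ΔtolC ΔentC Δalr ΔdadX, arabinose-inducible Mtb Alr) or the Alr+ wild-type control strain, grown in defined M9-fructose medium without D-alanine in 96-well plates with Prestwick library compounds at 0.1 mM and 1% DMSO. Low Alr induction is 0.1 µM arabinose and high induction is 10 mM arabinose.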

E. coli TESEC Mtb Alr [4] = details: compound 0.1 mM; remark: listed apart in the source
Description: as §3

[5] = arabinose 1000 nM, raw OD600 reference: median of DMSO wells 0.294, cell-free background 0.041
[6] = arabinose 10000 nM, raw OD600 reference: median of DMSO wells 0.264, cell-free background 0.041
[7] = arabinose 100000 nM, raw OD600 reference: median of DMSO wells 0.201, cell-free background 0.041
[8] = arabinose 1000000 nM, raw OD600 reference: median of DMSO wells 0.193, cell-free background 0.041
[9] = arabinose 10000000 nM, raw OD600 reference: median of DMSO wells 0.146, cell-free background 0.041
[10] = arabinose induction (level): High, raw OD600 reference: median of DMSO wells 0.331, cell-free background 0.041
[11] = arabinose induction (level): Low, raw OD600 reference: median of DMSO wells 0.417, cell-free background 0.041
[12] = arabinose induction (level): High, raw OD600 reference: median of DMSO wells […], cell-free background 0.041
[13] = arabinose induction (level): Low, raw OD600 reference: median of DMSO wells 0.227, cell-free background 0.041
[14] = arabinose 100 nM, raw OD600 reference: median of DMSO wells 0.413, cell-free background 0.052
[15] = arabinose 10000000 nM, raw OD600 reference: median of DMSO wells […], cell-free background 0.052

| Structure (SMILES) | growth [1] | growth (E. coli TESEC Mtb Alr [2]; [5]) | growth (E. coli TESEC Mtb Alr [2]; [6]) | growth (E. coli TESEC Mtb Alr [2]; [7]) | growth (E. coli TESEC Mtb Alr [2]; [8]) | growth (E. coli TESEC Mtb Alr [2]; [9]) | growth (E. coli TESEC Mtb Asd; [10]) | growth (E. coli TESEC Mtb Asd; [11]) | growth (E. coli TESEC Mtb DapB; [12]) | growth (E. coli TESEC Mtb DapB; [13]) | growth [3] | growth (E. coli TESEC Mtb Alr [4]; [14]) | growth (E. coli TESEC Mtb Alr [4]; [15]) |
| --- | --- | --- | --- | --- | --- | --- | --- | --- | --- | --- | --- | --- | --- |
| CC1CC(OC(=O)C(O)c2ccccc2)CC(C)(C)N1C (centres undefined) [Eucatropine hydrochloride] | 0.245 ± 0.0073 | 0.326 ± 0.015 | 0.282 ± 0.0064 | 0.194 ± 0.0092 | 0.191 ± 0.0054 | 0.156 ± 0.0098 | 0.479 ± 0.008 | 0.432 ± 0.065 | 0.199 ± 0.033 | 0.227 ± 0.024 | 0.444 ± 0.029 | 0.402 ± 0.014 | 0.36 ± 0.016 |
| CN(C)CCN(Cc1cccs1)c1ccccn1 [Methapyrilene hydrochloride] | 0.216 ± 0.0071 | 0.281 ± 0.012 | 0.252 ± 0.007 | 0.224 ± 0.024 | 0.165 ± 0.0065 | 0.143 ± 0.0051 | 0.257 ± 0.024 | 0.41 ± 0.059 | 0.175 ± 0.0071 | 0.193 ± 0.0062 | 0.644 ± 0.021 | 0.402 ± 0.011 | 0.332 ± 0.011 |
| O=C(CCCCC(=O)Nc1c(I)cc(I)c(C(=O)O)c1I)Nc1c(I)cc(I)c(C(=O)O)c1I [Iodipamide] | 0.249 ± 0.012 | 0.298 ± 0.0095 | 0.245 ± 0.0068 | 0.191 ± 0.0062 | 0.17 ± 0.0029 | 0.143 ± 0.0046 | 0.436 ± 0.022 | 0.452 ± 0.049 | 0.213 ± 0.0095 | 0.239 ± 0.03 | 0.527 ± 0.092 | 0.407 ± 0.013 | 0.346 ± 0.014 |
| CCN(CC)CCNC(=O)c1cc(S(C)(=O)=O)ccc1OC [Tiapride hydrochloride] | 0.249 ± 0.0035 | 0.295 ± 0.01 | 0.263 ± 0.0064 | 0.213 ± 0.016 | 0.184 ± 0.0024 | 0.149 ± 0.0067 | 0.295 ± 0.057 | 0.422 ± 0.045 | 0.183 ± 0.023 | 0.218 ± 0.035 | 0.481 ± 0.087 | 0.422 ± 0.011 | 0.361 ± 0.013 |
| CC1CC(OC(=O)c2ccccc2O)CC(C)(C)C1 (centres undefined) [Homosalate] | 0.248 ± 0.0027 | 0.3 ± 0.005 | 0.263 ± 0.019 | 0.199 ± 0.03 | 0.18 ± 0.0023 | 0.15 ± 0.0039 | 0.202 ± 0.011 | 0.332 ± 0.052 | 0.194 ± 0.018 | 0.205 ± 0.027 | 0.543 ± 0.057 | 0.3918 ± 0.0032 | 0.332 ± 0.016 |
| CCCCCCCN(CC)CCCC(O)c1ccc(NS(C)(=O)=O)cc1 (centres undefined) [Ibutilide fumarate] | 0.219 ± 0.041 | 0.298 ± 0.013 | 0.268 ± 0.01 | 0.183 ± 0.02 | 0.158 ± 0.0044 | 0.137 ± 0.001 | 0.271 ± 0.022 | 0.44 ± 0.022 | 0.197 ± 0.027 | 0.243 ± 0.019 | 0.55 ± 0.095 | 0.408 ± 0.0059 | 0.313 ± 0.016 |
| CC[C@H]1OC(=O)[C@H](C)[C@@H](O[C@H]2C[C@@](C)(OC)[C@@H](O)[C@H](C)O2)[C@H](C)[C@@H](O[C@@H]2O[C@H](C)C[C@H](N(C)C)[C@H]2O)[C@](C)(O)C[C@@H](C)CN(C)[C@H](C)[C@@H](O)[C@]1(C)O [Azithromycin] | 0.04107 ± 0.00015 | 0.0419 ± 0.0015 | 0.03977 ± 0.00031 | 0.0416 ± 0.00058 | 0.03993 ± 0.00025 | 0.0413 ± 0.00057 | 0.0597 ± 0.003 | 0.0647 ± 0.0021 | 0.1 ± 0.088 | 0.0998 ± 0.09 | 0.0526 ± 0.00017 | 0.05527 ± 0.00032 | 0.05133 ± 0.00015 |
| CCN(CCO)CCCC(C)Nc1ccnc2cc(Cl)ccc12 (centres undefined) [Hydroxychloroquine sulfate] | 0.228 ± 0.0034 | 0.282 ± 0.011 | 0.27 ± 0.0028 | 0.19 ± 0.015 | 0.1939 ± 0.0019 | 0.147 ± 0.0019 | 0.265 ± 0.052 | 0.352 ± 0.013 | 0.198 ± 0.0048 | 0.24 ± 0.04 | 0.54 ± 0.024 | 0.405 ± 0.01 | 0.354 ± 0.017 |
